Results from PubChem BioAssay AID778 (Sanford-Burnham Center for Chemical Genomics, 2007).
Out of some 96,000 compounds screened, about 20,000 (21%) were called active. Not all results are given here. Values without a mark were called inactive.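 The calls were made as follows: active = CYP2C19 inhibition above a set limit at 5 µM in the primary screen (cut at about 50% in these data); inactive = the rest.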

Biological target: Cytochrome P450 2C19 (Homo sapiens) (UniProt P33261)
Experiment: blockers of cytochrome P450 2C19 activity – biochemical, luminescence, ADME assay, primary screen (AID 778);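 also: plate controls were negative control wells for no effect and 2.5 mM tranylcypromine positive control for full effect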
Settings: CYP2C19 Supersomes, luciferin-H EGE luminescence, 30 min; at 5 µM; hits give high values

Cytochrome P450 2C19 (Homo sapiens), sequence (P33261 whole entry, looked up): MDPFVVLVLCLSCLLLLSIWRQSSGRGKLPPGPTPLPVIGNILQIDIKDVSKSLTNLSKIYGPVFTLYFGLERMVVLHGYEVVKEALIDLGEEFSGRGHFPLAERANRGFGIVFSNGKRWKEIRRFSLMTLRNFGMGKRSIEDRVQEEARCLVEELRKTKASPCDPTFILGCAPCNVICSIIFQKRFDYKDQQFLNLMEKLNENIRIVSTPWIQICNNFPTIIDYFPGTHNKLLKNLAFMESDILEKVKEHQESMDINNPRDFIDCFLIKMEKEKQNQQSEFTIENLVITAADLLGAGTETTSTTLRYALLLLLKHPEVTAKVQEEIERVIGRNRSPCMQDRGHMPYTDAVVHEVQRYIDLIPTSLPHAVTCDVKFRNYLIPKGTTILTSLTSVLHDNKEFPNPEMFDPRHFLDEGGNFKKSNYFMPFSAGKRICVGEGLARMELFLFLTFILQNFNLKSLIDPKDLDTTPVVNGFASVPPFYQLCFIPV

Compound	inhibition
CC(=C1C(=O)c2ccccc2C1=O)N1CCN(CCN=Cc2c(O)n(C)c(=O)n(C)c2=O)CC1	24.7%
COc1ccc(CN2CCN(c3ccccc3F)CC2)c(OC)c1	86.7% (active)
CC(=O)c1ccc(OC(NC(=O)Cc2ccccc2)C(Cl)(Cl)Cl)cc1 (stereo not given)	83.1% (active)
Cc1cc(C)cc(NC(=S)NC2CC3CCCC(C2)N3Cc2cccs2)c1 (stereo not given)	22.1%
CCOC(=O)C(O)(c1ccc(NC(=O)c2ccco2)c(OC)c1)C(F)(F)F (stereo not given)	25.1%
CCCC(C)n1[nH]c(=O)c2c1NC(=O)CSC2c1ccc(OC)c(OC)c1 (stereo not given)	7.2%
O=C(CN1CCCCC1)Nc1ccc(Br)cc1C(=O)c1ccccc1Cl	10.3%
CCOC(=O)CC1=C(C(=O)OCC)C2(C(=O)N1)C(C(=O)OC)=C(N)Oc1ccccc12 (stereo not given)	4.8%
CN(C)C(=O)NC(O)C(Cl)(Cl)Cl (stereo not given)	23.9%
CC(=O)N1CN2CN(C(C)=O)CC(C(=O)c3ccc(Br)cc3)(C2)C1	-5.5%
CCOc1ccc(CN(CCCl)CCCl)cc1C(=O)OC	63.9% (active)
CCOC(=O)c1c(N)n(CCN2CCOCC2)c2nc3ccccc3nc12	13.3%
CC(=NCC1CCCO1)c1c(O)n(-c2ccccc2)c(=O)[nH]c1=O (stereo not given)	22.9%
CC(=O)c1c(O)n(C2CCCCCC2)c(=O)[nH]c1=O	27%
OC(CNC1CCCCC1)c1ccccc1 (stereo not given)	58.5% (active)
CCNc1nc2[nH]c(=O)c3c(c2s1)OC(N)=C(C#N)C3c1cccs1 (stereo not given)	-19.6%
CSC1=NP(=S)(SC)N(C)c2nc3n(c21)CCC3 (stereo not given)	8.2%
O=C(C1CC(=O)N(C2CCCC2)C1)N1CCC2(CC1)OCCO2 (stereo not given)	10.5%
CC[N+](CC)(CC)CCCCCCCCCC[N+](CC)(CC)CC	14.9%
Cc1cccc(-n2c(C)nc3cc(C(=O)N4CCC5(CC4)OCCO5)ccc32)c1	6.6%
COc1ccc(C2NCc3ccc4c(c3-n3cccc32)OCO4)cc1OC (stereo not given)	77.5% (active)
COC(=O)N(c1ccc(OC)cc1)P1(=S)OCCC(C)O1 (stereo not given)	21.5%
CN1CCN(C(=O)COc2ccc(C(C)(C)C)cc2Br)CC1	66.5% (active)

Compound	inhibition
O=C(c1cc(-c2ccncc2)nc2ccccc12)N1CCC2(CC1)OCCO2	35.1%
C=Cn1ccnc1P(=S)(c1cc(N(CC)CC)ns1)c1nccn1C=C	18.8%
COc1ccccc1N1CCN(C(CNC(=O)Oc2ccccc2)c2cccnc2)CC1 (stereo not given)	39.7%
CCOC(=O)c1c(N)n(Cc2ccccc2)c2nc3ccccc3nc12	-1%
COc1cc(Cn2c(N)c(C(=O)NCc3ccco3)c3nc4ccccc4nc32)cc(OC)c1OC	93.2% (active)
CCCCCn1c(=O)c(C(=O)NCc2ccccn2)c(O)c2ccccc21	26%
Cc1cc(OCc2cc(C(=O)O)oc2C)c2c3c(c(=O)oc2c1)CCCC3	-33%
COc1ccc(S(=O)(=O)NCc2ccc(C(=O)N3CCC4(CC3)OCCO4)cc2)cc1	-0.4%
CCN(CC)C(=O)c1ccc(NC(=O)c2cc(-n3cnnc3)ccc2Cl)cc1	11.1%
O=C(CCN1CCCCC1)NCC(=O)Nc1ccc(Br)cc1C(=O)c1ccccc1	-17.3%
C=CCN1C(=O)C2(C(C(=O)OCC)=C(N)Oc3c2c(=O)oc2ccccc32)c2ccccc21 (stereo not given)	88.5% (active)
CC(C)c1ccc(O)c(CN2CCN(c3ccccc3)CC2)c1	19.8%
Cn1c(O)c(C=NCCCC(=O)O)c(=O)n(C)c1=O	-13.4%
CC(C)(C)c1ccc(CN2C(=O)CN=C(c3ccccc3)c3ccccc32)cc1	16.5%
CC12CN3CC(C)(CN(C1)C3c1cccs1)C2 (stereo not given)	7.6%
CN1CCN(Cc2ccc(OC(F)(F)F)cc2)CC1	20.2%
c1ccc2sc(C3CCCNC3)nc2c1 (stereo not given)	-18.4%
CC(C)c1ccc(OCC(=O)N2CCN(C)CC2)c(Br)c1	76% (active)
c1ccc(C2NCc3ccccc3-n3cccc32)cc1 (stereo not given)	33%
COc1ccc(CCn2c(O)c(C=NCCCn3ccnc3)c(=O)[nH]c2=O)cc1OC	16.7%
O=c1c2ccccc2nc(-c2ccco2)n1-c1ccc(Br)cn1	-3.5%
CCc1nc2ccccc2c(=O)n1-c1cccc(OC)c1	33.5%
CCCCCn1c(=O)c(C(=O)Nc2c(C)n(C)n(-c3ccccc3)c2=O)c(O)c2ccccc21	1.4%

Compound	inhibition
Cc1ccc(N(C)C(=O)Oc2cccc3ccc(C)nc23)cc1	55.4% (active)
COc1ccccc1N=C1SCCCN1C	-31.2%
CCOC(=O)c1c(C)c(C(=O)N2CCC3(CC2)OCCO3)c(C)n1CC	49.7%
Fc1ccc(N2CCN(Cc3ccc4c(c3)OCO4)CC2)cc1	22.5%
O=C(COc1ccc2ccccc2c1)N1CCN(Cc2ccncc2)CC1	90.1% (active)
CCC(=NCc1ccco1)c1c(O)n(Cc2ccccc2)c(=O)[nH]c1=O	49.6%
CNP1(NC)=Nc2nn(-c3ccccc3)c(N)c2C(c2ccccc2)=N1	-1.8%
CCOC(=O)C1SC2(C(F)(F)C(F)F)CC1(O)c1c(c(OC)c3occc3c1OC)O2 (stereo not given)	92.1% (active)
c1cncc(CNC2=NCCC2)c1	-16.9%
CC(=O)N(C1=NCCCS1)c1ccccc1F	7.3%
COc1ccc(CCn2c(O)c(C=NC3CC3)c(=O)[nH]c2=O)cc1OC	94.9% (active)
CC(=O)Nc1ccccc1C(=O)OCC(=O)c1cccc2ccccc12	51.1% (active)
COc1ccc(-c2nc(CS(=O)CC(=O)N3CCC4(CC3)OCCO4)c(C)o2)cc1 (stereo not given)	13.3%
O=C(CSC1c2ccccc2-c2ccccc21)N/N=C/c1ccccc1	25.3%
CCOC(=O)c1c(-c2ccccc2)oc2ccc(OC(=O)N(C)C)cc12	60.7% (active)
NC(=O)Nc1cccc(C(F)(F)F)c1	26.2%
CCOc1ccc(C2SCC(=O)Nc3c2c(C)nn3C2CCOC(C)(C)C2)cc1 (stereo not given)	7%
COC(=O)CN1C(=O)C2(C(C(=O)OC)=C(N)Oc3ccccc32)C2=C1CC(C)(C)CC2=O (stereo not given)	18.2%
N[C@@H](Cc1c[nH]c2ccccc12)c1nnc(SCc2c(F)cccc2Cl)o1	74.1% (active)
CCN(CC)CCOC(=O)c1cc2cc(COC)ccc2o1	-6.5%
O=C1NC(=O)C(C/C=C/c2ccccc2)C(=O)N1	5%
CNC(=O)N(C)c1nnc(C(C)(C)C)s1	-8.5%
CN1CCN(Cc2ccccc2C(F)(F)F)CC1	7.9%

Compound	inhibition
CCc1cccc2c(C#N)cn(CC(=O)N3CCOCC3)c12	6.7%
CCOC(=O)C1CN(C)CCC1=O (stereo not given)	-3.5%
Nc1ccc(C(=O)N/N=C2/CN3CCC2CC3)cc1	15.9%
CC1(C)C(c2ccccc2)=NC(c2cccnc2)=[N+]1[O-]	16.4%
CC(=NCc1ccc2c(c1)OCO2)c1c(O)[nH]c(=O)[nH]c1=O	-13.9%
O=C(O)C1CSC(c2cccnc2)N1 (stereo not given)	-10.8%
CCN(CC)P(=O)(Oc1cccc(C)c1)N(CC)CC	78.8% (active)
Cc1ccc(Cn2nnnc2CN2CCC(n3nnc4ccccc43)CC2)cc1	87.4% (active)
CC1=C(C(=O)Nc2ccccc2)SCCO1	-3.1%
CCC(=O)CC(c1ccc([N+](=O)[O-])cc1)c1c(O)c2ccccc2oc1=O (stereo not given)	1.3%
C/C(CCc1c[nH]c2ccccc12)=N\O	12%
COC(=O)C(c1ccccc1)N1CCCCCC1 (stereo not given)	12.8%
O=C(c1cc(S(=O)(=O)N2CCOCC2)ccc1F)N1CCC2(CC1)OCCO2	-8%
CCOC(=O)C1=C(C)OC(N)=C(C(=O)OC)C12C(=O)Nc1ccc(Br)cc12 (stereo not given)	62.4% (active)
Cc1ccc(P(=S)(c2ccc(C)o2)N2CCOCC2)o1	36.5%
O=C(c1cc2nc(-c3ccccc3)cc(-c3ccccc3)n2n1)N1CCC2(CC1)OCCO2	94% (active)
CC(=O)NC(=O)NC(C)Cc1ccccc1 (stereo not given)	-11.6%
CCCCCCN=C(CC)c1c(O)n(CCCC)c(=O)[nH]c1=O	73.6% (active)
Cn1c(C(=O)N2CCC(C(=O)N3CCC4(CC3)OCCO4)CC2)cc2sccc21	7.5%
COc1ccccc1-n1c(O)c(C=NC2CC2)c(=O)[nH]c1=O	42.1%
COC(=O)C(O)(c1ccc(NC(=O)c2ccco2)c(OC)c1)C(F)(F)F (stereo not given)	39%
CCC/C(=N\O)c1c[nH]c2ccccc12	72.6% (active)
Fc1cccc(F)c1CN1CCN(Cc2c(F)cccc2F)CC1	94.4% (active)

Compound	inhibition
O=C1/C(=C\c2ccc3c(c2)OCO3)N2CCC1CC2	40%
CCC(=NCCCO)c1c(O)n(-c2ccc(OC)cc2)c(=O)[nH]c1=O	-9.4%
Cc1nc2nc(C)c(CCC(=O)N3CCC4(CC3)OCCO4)c(C)n2n1	0%
C[N+]12CN3CN(CN(C3)C1)C2	-6.5%
N#Cc1ccc(Cn2cc(C(=O)c3ccco3)c3ccccc32)cc1	9.2%
Cc1ccc2c(c1)C1CN(C)CCC1N2C(=O)Cn1nnc(-c2ccccc2F)n1 (stereo not given)	8.3%
CCCCn1c(O)c(C(CC)=NCc2ccco2)c(=O)[nH]c1=O	29.9%
CCOC(=O)C(O)(c1ccc(N)c(OC)c1)C(F)(F)F (stereo not given)	20.4%
Cc1ccc(C)c(NC2=NCCCS2)c1	7.4%
CN1C2C=C(N(C(=O)c3ccc(Cl)cc3)c3ccccc3)CC1CC2 (stereo not given)	19.9%
COc1ccccc1CN1CCN(C(=O)Cc2ccccc2)CC1	68.1% (active)
CCOP(=S)(OCC)SCOC(=O)NCC(=O)OC	95.6% (active)
CCN1c2nc3c(C)cccn3c(=O)c2CC2(C(=O)N(C)C(=O)N(C)C2=O)C1C (stereo not given)	-11.5%
CCN1CCN(C(=O)Cc2coc3cc(C)cc(C)c23)CC1	89.1% (active)
Cc1nc2ccccn2c1P(=S)(N1CCCCC1)N1CCCCC1	17.2%
Cc1cccc(N2C(=O)NC(=O)/C(=C\c3cnn(-c4ccccc4)c3)C2=O)c1	-9.4%
CN1CCC(N(C)Cc2cccnc2)CC1	-0.7%
CCC(=NCCc1ccccc1)c1c(O)n(C2CCCCC2)c(=O)[nH]c1=O	11.8%
Cn1c(O)c(C=Nc2ccc3c(c2)CCC3)c(=O)n(C)c1=O	31.3%
Cc1cc(N2C(=O)C3CCCN3C2c2ccc(Cl)c(Cl)c2)no1 (stereo not given)	11.9%
COc1ccc(C(=O)C2CN(C)CC2C(=O)c2ccc(OC)cc2)cc1 (stereo not given)	8.9%
CC(=NC1CCN(Cc2ccccc2)CC1)c1c(O)n(C)c(=O)n(C)c1=O	8.1%
O=c1c2ccccc2nc(-c2ccc(Cl)cc2Cl)n1-c1ccncc1	76.4% (active)
